# “And” between values parts separate entries of the source, which are not always exact repeats. Equal entries are not always repeated. The source made the active and inactive calls.
# Experiments:
# [1] = E. coli DRC41 culture turbidity changes, primary screen, E. coli filamentation inducer project, strain DRC41, OD650, 48 h (AID 1152);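 also: E. coli MC1000 strain DRC41 lacking acrAB efflux pump and sulA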; details: E. coli DRC41 (acrAB sulA), higher = more signal, called active from +8 up or from −8 down
# [2] = small-molecule binders of probe aLefty1, primary screen, biochemical, small-molecule microarray, 635/667 nm fluorescence (AID 1153); details: higher = more signal;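 also: score merges spot fluorescence with signal-to-noise ratio from the scanned slide images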
# [3] = PSAC antagonists in infected red cells, primary screen, cell-based, P. falciparum Indochina, OD700, 1 h (AID 1154); details: P. falciparum Indochina infected RBC osmotic lysis, higher = more signal, called active from +8 up or from −8 down
# [4] = PSAC antagonists in infected red cells, primary screen, cell-based, P. falciparum Indochina, OD700, 2 h (AID 1155);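 also: lysis reports solute entry through the parasite surface anion channel PSAC; channel blockers reduce lysis of infected cells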; details: P. falciparum Indochina infected erythrocytes, osmotic lysis OD700; higher = more signal, called active from +8 up or from −8 down
# [5] = osmotic lysis modulators in infected erythrocytes, primary screen, PSAC antagonist project, cell-based, P. falciparum Indochina, OD700, 3 h (AID 1156); details: higher = more signal, called active from +8 up or from −8 down
# [6] = PSAC antagonists in infected red cells, primary screen, cell-based, P. falciparum Indochina, OD700, 18 h (AID 1157); details: P. falciparum Indochina infected erythrocytes, osmotic lysis OD700, 18 h; higher = more signal, called active from +8 up or from −8 down
# [7] = modulators of S6 phosphorylation in cells, primary screen, cell-based, A549, cytoblot, luminescence, serum-stimulated (AID 1158); details: A549 phospho-S6 cytoblot, 5 h, higher = more signal;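 also: serum-stimulated A549 lung adenocarcinoma cells; signal is phosphorylated S6 detected by cytoblot immunostaining with HRP secondary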
# [8] = molecular target: NADPH oxidase 2 (Homo sapiens) (UniProt P04839); test: NOX2-dependent H2O2 signal modulators, primary screen, NOX inhibitor project, cell-based, HEK293-NOX2, PMA-stimulated, Amplex Red fluorescence (AID 1159); details: 45 min, higher = more signal, called active from +8 up or from −8 down; also: test concentration not given here
# [9] = molecular target: NADPH oxidase 4 (Homo sapiens) (UniProt Q9NPH5); test: NOX4-dependent H2O2 signal modulators, primary screen, NOX inhibitor project, cell-based, HEK293-NOX4, tetracycline-induced, Amplex Red fluorescence (AID 1160); details: 45 min, higher = more signal, called active from +8 up or from −8 down
# [10] = molecular target: NADPH oxidase 5 (Homo sapiens) (UniProt Q96PH1); test: NOX5-dependent H2O2 signal modulators, primary screen, NOX inhibitor project, cell-based, HEK293-NOX5, Amplex Red fluorescence (AID 1161); details: HEK293-NOX5, ionomycin, 45 min, higher = more signal
# [11] = A549 cell viability effects, profiling panel, calcein-AM fluorescence, 48 h, basal (AID 1162); details: higher = more signal; also: test concentration not given here
# [12] = adipocyte viability effects, profiling panel, cell-based, 3T3-L1 adipocytes, calcein-AM fluorescence, 48 h, basal (AID 1163); details: 3T3-L1 adipocytes viability, higher = more signal; also: test concentration not given here
# [13] = HepG2 cell viability effects, profiling panel, calcein-AM fluorescence, 48 h, basal (AID 1164); details: higher = more signal; also: test concentration not given here
# [14] = MM1S cell viability effects, profiling panel, calcein-AM fluorescence, 48 h, basal (AID 1165); details: higher = more signal;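 also: viability of MM1S multiple myeloma cells under basal unstimulated conditions; test concentration not given here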
# [15] = basal RPMI8226 viability, no added stimulus, profiling panel, cell-based, calcein-AM fluorescence, 48 h, PK04 Diversity Set (AID 1166); details: RPMI8226 myeloma viability, higher = more signal;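 also: cells grown under basal conditions without added stimulus; test concentration not given here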
# [16] = basal HepG2 mitochondrial membrane potential changes, profiling panel, cell-based, JC-1 fluorescence, 24 h, 100 nL compound (AID 1167); details: higher = more signal; also: test concentration not given here
# [17] = basal 3T3-L1 adipocyte mitochondrial potential changes, profiling panel, cell-based, JC-1 fluorescence, 3T3-L1 adipocytes, 24 h, 100 nL compound (AID 1168); details: JC-1 mitochondrial fluorescence, higher = more signal, called active from +8 up or from −8 down; also: test concentration not given here
# [18] = basal RPMI8226 mitochondrial membrane potential changes, profiling panel, cell-based, JC-1 fluorescence, 24 h, 100 nL compound (AID 1169); details: RPMI8226 myeloma, JC-1 mitochondrial potential fluorescence, higher = more signal; also: test concentration not given here
# [19] = basal MM1S mitochondrial membrane potential changes, profiling panel, cell-based, JC-1 fluorescence, 24 h, 100 nL compound (AID 1170); details: higher = more signal; also: test concentration not given here
# [20] = A549 lung cancer cell viability effects, profiling panel, resazurin fluorescence, 24 h, PK04 Diversity Set (AID 1171); details: higher = more signal, called active from +8 up or from −8 down; also: test concentration not given here
# NADPH oxidase 2 (Homo sapiens), sequence (P04839 whole entry, looked up): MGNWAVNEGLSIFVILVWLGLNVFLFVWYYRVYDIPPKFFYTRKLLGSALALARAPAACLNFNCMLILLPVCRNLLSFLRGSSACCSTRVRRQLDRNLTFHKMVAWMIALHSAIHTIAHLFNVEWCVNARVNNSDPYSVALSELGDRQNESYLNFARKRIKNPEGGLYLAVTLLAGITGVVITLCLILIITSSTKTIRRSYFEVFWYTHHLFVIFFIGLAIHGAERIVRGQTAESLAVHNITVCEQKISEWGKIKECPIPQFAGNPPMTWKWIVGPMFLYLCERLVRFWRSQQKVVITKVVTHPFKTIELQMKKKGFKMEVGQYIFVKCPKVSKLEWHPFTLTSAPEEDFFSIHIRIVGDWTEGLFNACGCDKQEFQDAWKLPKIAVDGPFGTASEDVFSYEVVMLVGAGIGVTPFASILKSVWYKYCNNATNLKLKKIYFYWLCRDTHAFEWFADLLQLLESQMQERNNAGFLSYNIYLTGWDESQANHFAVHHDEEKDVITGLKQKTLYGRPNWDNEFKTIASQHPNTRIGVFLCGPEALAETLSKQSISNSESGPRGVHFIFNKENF
# NADPH oxidase 5 (Homo sapiens), sequence (Q96PH1 whole entry, looked up): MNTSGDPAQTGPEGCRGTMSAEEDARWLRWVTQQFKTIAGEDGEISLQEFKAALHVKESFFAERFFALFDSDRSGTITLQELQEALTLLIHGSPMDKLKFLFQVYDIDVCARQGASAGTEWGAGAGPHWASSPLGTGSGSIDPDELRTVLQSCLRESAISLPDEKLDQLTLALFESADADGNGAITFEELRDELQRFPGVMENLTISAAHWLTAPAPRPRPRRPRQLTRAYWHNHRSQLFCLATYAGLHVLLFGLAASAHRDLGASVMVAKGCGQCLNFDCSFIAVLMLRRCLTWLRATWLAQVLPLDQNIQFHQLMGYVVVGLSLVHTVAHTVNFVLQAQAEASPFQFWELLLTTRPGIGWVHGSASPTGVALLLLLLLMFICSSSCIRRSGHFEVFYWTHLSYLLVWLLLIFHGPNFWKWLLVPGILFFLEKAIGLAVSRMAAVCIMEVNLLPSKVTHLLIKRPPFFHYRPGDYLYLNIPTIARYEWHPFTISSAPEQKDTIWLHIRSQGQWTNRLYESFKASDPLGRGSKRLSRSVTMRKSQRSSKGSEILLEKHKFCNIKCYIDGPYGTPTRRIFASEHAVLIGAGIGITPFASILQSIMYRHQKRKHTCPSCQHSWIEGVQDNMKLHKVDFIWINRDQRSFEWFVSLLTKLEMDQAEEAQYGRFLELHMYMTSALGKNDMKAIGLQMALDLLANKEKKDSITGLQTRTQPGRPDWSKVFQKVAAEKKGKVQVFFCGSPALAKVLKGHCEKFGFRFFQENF
# NADPH oxidase 4 (Homo sapiens), sequence (Q9NPH5 whole entry, looked up): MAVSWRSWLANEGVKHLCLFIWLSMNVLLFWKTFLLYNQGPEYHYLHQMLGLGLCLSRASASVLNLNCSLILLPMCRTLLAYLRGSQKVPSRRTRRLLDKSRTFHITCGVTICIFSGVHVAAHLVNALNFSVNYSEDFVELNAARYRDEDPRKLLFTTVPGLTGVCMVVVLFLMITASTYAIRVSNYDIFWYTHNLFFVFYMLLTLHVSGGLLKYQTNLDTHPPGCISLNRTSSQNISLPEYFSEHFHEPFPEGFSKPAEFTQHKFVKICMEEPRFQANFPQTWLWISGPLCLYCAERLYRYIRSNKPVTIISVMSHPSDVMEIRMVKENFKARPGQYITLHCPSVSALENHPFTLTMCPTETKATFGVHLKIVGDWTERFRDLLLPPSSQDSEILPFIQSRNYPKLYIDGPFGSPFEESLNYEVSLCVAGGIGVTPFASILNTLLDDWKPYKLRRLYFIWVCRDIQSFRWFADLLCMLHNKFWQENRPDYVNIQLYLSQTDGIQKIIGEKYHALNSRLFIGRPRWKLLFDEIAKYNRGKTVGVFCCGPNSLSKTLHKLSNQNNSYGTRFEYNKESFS
SMILES,z-score [1],composite z-score [2],z-score [3],z-score [4],z-score [5],z-score [6],z-score [7],z-score [8],z-score [9],z-score [10],z-score [11],z-score [12],z-score [13],z-score [14],z-score [15],z-score [16],z-score [17],z-score [18],z-score [19],z-score [20]
CC(=O)OC[C@H]1O[C@H](C#CC(C)(C)C)C=C[C@@H]1OC(C)=O,0.192 (inactive),-0.0969,-0.184 (inactive),0.0987 (inactive),-0.537 (inactive),-0.0954 (inactive),-0.675,1.5 (inactive),0.847 (inactive),0.943,-0.327,-0.274,-0.24,-3.02,-1.73,-0.888,0.386 (inactive),-0.776,0.085,-0.595 (inactive)
C#CCCCON=C1C[C@@H](O)[C@@H](O)[C@@H]2[C@@H]3C(=O)N(C4CCCCC4)C(=O)[C@@H]3CC[C@H]12,0.747 (inactive),-0.147,0.869 (inactive),-0.68 (inactive),0.403 (inactive),-0.113 (inactive),-0.126,-1.26 (inactive),-0.426 (inactive),-2.7,-0.0446,-0.277,1.15,0.471,-0.584,0.289,0.201 (inactive),0.515,-0.353,0.108 (inactive)
C=CCN(C(=O)C1N(CCCCCCO)C(=O)C2C(C(=O)O)C3C=CC21O3)c1ccc(OC)cc1 (stereo not given),2.17 (inactive) and 0.932 (inactive),0.153 and 0.659,0.12 (inactive) and -0.718 (inactive),-1.31 (inactive) and 0.0039 (inactive),-0.398 (inactive) and -0.196 (inactive),-1.43 (inactive) and -0.157 (inactive),0.441 and -0.173,0.846 (inactive) and 0.381 (inactive),-0.0568 (inactive) and -0.682 (inactive),1.3 and 0.105,1.37 and 0.282,0.743 and -0.0063,-0.46 and 0.428,0.315 and -1.1,0.432 and 0.269,0.113 and -0.546,0.74 (inactive) and 0.861 (inactive),-0.875 and -0.0778,1.02 and 1.2,1.09 (inactive) and 0.416 (inactive)
CCOC(=O)NN=C1C[C@@H](O)[C@@H](O)[C@@H]2[C@@H]3C(=O)N(Cc4ccccc4)C(=O)[C@@H]3CC[C@@H]12,-2.78 (inactive),-0.641,1.04 (inactive),0.628 (inactive),0.979 (inactive),0.403 (inactive),-0.154,-0.6 (inactive),-0.393 (inactive),-0.365,-0.226,-0.0135,-1.29,0.599,-0.461,0.548,0.152 (inactive),0.387,-0.979,0.0002 (inactive)
COC(=O)[C@@]1(Cc2ccccc2)[C@H]2c3cc(C(=O)N(C)C)n(C[C@H](O)CO)c3C[C@H]2CN1C(=O)c1ccccc1,-0.741 (inactive) and -1.44 (inactive),0.0903 and 0.415,0.67 (inactive) and 0.448 (inactive),0.324 (inactive) and 0.32 (inactive),1.28 (inactive) and 0.776 (inactive),0.789 (inactive) and 0.446 (inactive),-0.0187 and -0.333,-0.0779 (inactive) and 0.104 (inactive),-3.17 (inactive) and -0.539 (inactive),-4.08 and -0.292,-0.876 and -0.976,0.318 and -0.385,-0.76 and -1.07,0.112 and 0.416,-1.95 and 0.383,-1.04 and -0.162,-0.0997 (inactive) and -0.187 (inactive),-0.194 and -0.294,-0.609 and -0.129,-1.3 (inactive) and -0.848 (inactive)
COC(=O)C1=C(C)N(Cc2ccccc2)C2=C3C(=O)N(C)C(=O)[C@@H]3[C@@](O)(C(=O)OC)C(=O)N2[C@@H]1c1ccccc1,0.71 (inactive) and -0.313 (inactive),0.0341 and 0.0278,-0.188 (inactive) and -1.06 (inactive),-0.215 (inactive) and -1.49 (inactive),-0.745 (inactive) and -0.379 (inactive),-0.339 (inactive) and -1.77 (inactive),-0.137 and 1.48,1.13 (inactive) and -0.926 (inactive),0.507 (inactive) and 0.254 (inactive),-0.0308 and 0.418,0.77 and 0.914,-0.159 and 0.143,0.215 and 1.05,-0.607 and -0.213,0.0606 and 0.359,0.981 and 0.11,-0.531 (inactive) and 0.96 (inactive),0.134 and -0.542,0.739 and 0.467,1.18 (inactive) and -1.08 (inactive)

# — PubChem BioAssay
